Data taken from article PMC8769072, “Proteome‐scale mapping of binding sites in the unstructured regions of the human proteome” (Molecular Systems Biology, 2022).

Each binder was assayed against TNKS 174-649, O95271.
TNKS 174-649, O95271, sequence (O95271 174-649): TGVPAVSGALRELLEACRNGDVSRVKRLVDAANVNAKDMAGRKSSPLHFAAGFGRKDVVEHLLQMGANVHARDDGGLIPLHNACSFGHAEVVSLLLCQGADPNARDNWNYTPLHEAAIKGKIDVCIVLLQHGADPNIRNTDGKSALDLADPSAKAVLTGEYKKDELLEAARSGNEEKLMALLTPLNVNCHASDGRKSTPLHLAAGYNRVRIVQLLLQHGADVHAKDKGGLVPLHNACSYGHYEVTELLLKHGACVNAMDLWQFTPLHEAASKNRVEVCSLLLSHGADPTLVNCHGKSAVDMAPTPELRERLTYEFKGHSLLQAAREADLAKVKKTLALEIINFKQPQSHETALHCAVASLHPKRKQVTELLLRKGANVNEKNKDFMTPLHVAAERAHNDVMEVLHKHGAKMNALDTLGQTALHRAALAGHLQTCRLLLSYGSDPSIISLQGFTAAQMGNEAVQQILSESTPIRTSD

Binder | selected by phage display
ARQEPQGQEHQVDNTV [AMOTL1, Q8IY63] | confidence 3 (active)
GTREDPAGQETTAITN [LINC01547, P58512] | confidence 2 (active)
MSGLVLGQRDEPAGHR [KLC4, Q9NSK0] | confidence 2 (active)
ATGSDPLWQRLEPAGH [PLCH2, O75038] | confidence 4 (active)
EEDADTMRLQPIGRDK [RSF1, Q96T23] | confidence 3 (active)
MMVESASETIRSAPSG [FOXP4, Q8IVH2] | confidence 3 (active)
TSVVGFSADGMRPEAI [MAP4K4, O95819] | confidence 2 (active)
YLSFRSVGDGLSTSAV [CSB-PGBD3, P0DP91] | confidence 3 (active)
PQLPHLQRSPPDGQSF [SH3BP2, P78314] | confidence 2 (active)

The binders below were run against TSG101 1-145, Q99816.
TSG101 1-145, Q99816, sequence (Q99816 1-145): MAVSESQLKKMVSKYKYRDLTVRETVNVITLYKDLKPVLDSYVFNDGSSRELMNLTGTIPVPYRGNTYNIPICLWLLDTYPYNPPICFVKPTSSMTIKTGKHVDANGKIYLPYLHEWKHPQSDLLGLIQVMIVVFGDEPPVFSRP

Binder | selected by phage display
SVAKAVQASAPADERI [STOX1, Q6ZVD7] | confidence 3 (active)
VTVVPTAPDPVPADSV [CABIN1, Q9Y6J0] | confidence 3 (active)
SLMPSAPHPVKEASPG [TET1, Q8NFU7] | confidence 3 (active)
DSTVHTSATAPTYIAN [MGAM2, Q2M2H8] | confidence 3 (active)
GAMAVTANPPSNPYWI [ATP10D, Q9P241] | confidence 2 (active)
VQPSAPEHSSLASWLL [GUCY1B2, O75343] | confidence 4 (active)
LLPETVSPSAPSWREP [CBX6, O95503] | confidence 3 (active)
PTPTAPLLPPQPATPL [EP300, Q09472] | confidence 2 (active)
MARPDPSAPPSLLLLL [FZD5, Q13467] | confidence 2 (active)
AEPSAPSLPAGPTGVE [TMEM131L, A2VDJ0] | confidence 3 (active)
LPSAPGAEQTAGSLLY [E2F3, O00716] | confidence 2 (active)
EEQAGTVASAPLGHSD [LRRFIP1, Q32MZ4] | confidence 4 (active)
ANTDPTAPPYDTLLVF [CDH3, P22223] | confidence 2 (active)
KPSAPPAPELNNSLHP [KMT2D, O14686] | confidence 3 (active)
PVVPTAPELQPSTSTD | confidence 3 (active)
EVHTAPSAPLAFGSQQ [ZNF589, Q86UQ0] | confidence 3 (active)
VPSAPIDPQAQLEADK [PKNOX2, Q96KN3] | confidence 2 (active)
GPTAPPAPGPTAPPAF [SUFU, Q9UMX1] | confidence 2 (active)
DAPLLQPSAPSSSSSQ [GGA3, Q9NZ52] | confidence 2 (active)
AGPGGGLTPSAPPYGA [PIP4P1, Q86T03] | confidence 3 (active)
PTAPPLQPHPGLHHQS [CHD7, Q9P2D1] | confidence 4 (active)
PSAPLPFVPPPAVPSV [PRRC1, Q96M27] | confidence 4 (active)
PLEPSAPSKLHSVTGI [BEST1, O76090] | confidence 3 (active)
APSAPPAPPAPPESTV [ATOH8, Q96SQ7] | confidence 3 (active)
PSAAEHIVSPSAPAGD [TACC2, O95359] | confidence 2 (active)

Binder | selected by phage display
EMAVVLNGGTIPTAPP [GPRC5B, Q9NZH0] | confidence 4 (active)
VTLPTAPNMNSEPTLQ [MFSD6, Q6ZSS7] | confidence 3 (active)
VGAKALPTAPPPPPLP [INF2, Q27J81] | confidence 3 (active)
EALLTPLPPSAPPSVD [NPIPA3, F8WFD2] | confidence 3 (active)
PSAPTPPIPSPPSTLP [ANTXR1, Q9H6X2] | confidence 2 (active)
PTAPELRPSTSTDRPV | confidence 3 (active)
PSALPSVPEPSAPAAP [TRIM47, Q96LD4] | confidence 3 (active)
SLPHTPTTPTAPLTPV [FOXP1, Q9H334] | confidence 3 (active)
GSIVRPSAPPARSSVP | confidence 2 (active)
AEASAPPAPELFSPPV [EME1, Q96AY2] | confidence 2 (active)
VPNMPSAPQAYSELQM [UBAP1, Q9NZ09] | confidence 3 (active)
EVLASAPPLPPSTAAP [WASH4P, A8MWX3] | confidence 3 (active)
LTPTAPSRTGSVQTPP [SSFA2, P28290] | confidence 4 (active)
AVGASAPSAPTAHPQP [DCAF1, Q9Y4B6] | confidence 2 (active)
NLSLTPSAPSLTLEAG [SRCAP, Q6ZRS2] | confidence 3 (active)
SQPSAPDFVQRGFDSF [UTRN, P46939] | confidence 2 (active)
VVVPSAPEVQETTRML [NEO1, Q92859] | confidence 2 (active)
EHAELAPPAPSAPSWG [SHKBP1, Q8TBC3] | confidence 3 (active)
LSRTFLSIPSAPPLYL [CCDC168, Q8NDH2] | confidence 2 (active)
PTLQPSAPQQARDPFE [DENND1A, Q8TEH3] | confidence 2 (active)
PTAPIFLQGLSDLKVM [MYLK, Q15746] | confidence 3 (active)
PSAPPQVQLPVSLDLP [ZFHX4, Q86UP3] | confidence 2 (active)
TAAIPSAPVLPPPPVH | confidence 4 (active)
PSAPDMEDFGLVKLPH [POLE, Q07864] | confidence 2 (active)

What follows are binders tested against USP7 53-206, Q93009.
USP7 53-206, Q93009, sequence (Q93009 53-206): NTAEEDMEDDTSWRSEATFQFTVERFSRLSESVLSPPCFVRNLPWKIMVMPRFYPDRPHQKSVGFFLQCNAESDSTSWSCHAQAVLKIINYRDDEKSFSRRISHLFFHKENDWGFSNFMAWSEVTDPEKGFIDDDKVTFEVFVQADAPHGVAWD

Binder | selected by phage display
PSVPSVSTTSVTMPNV [TSC22D2, O75157] | confidence 4 (active)
HDATASSSSAAATVRA [BSN, Q9UPA5] | confidence 4 (active)
LSNSESKATSSLMMLD [SIX4, Q9UIU6] | confidence 2 (active)
DAASSSGSSSHAHVNS [RTTN, Q86VV8] | confidence 3 (active)
